The campaign covered roughly 16,000 compounds. About 260 (1.6%) were called active. Entries that show only a call come without a potency. Inconclusive results (about 14%) are left out. Calls come from the whole dose curve; as a rule, active = well fitted inhibition curve with a large enough effect; inconclusive = small, poorly fitted or top-dose-only effect; inactive = no such curve, though single readings can be large or run the other way. Only a selection was taken, and actives are over-represented in it overall.
Potency is the fitted concentration of half-maximal effect.

In the assay the target is Rap guanine nucleotide exchange factor 4 (Homo sapiens) (UniProt Q8WZA2). Description: Validation qHTS for antagonist of cAMP-regulated guanine nucleotide exchange factor 4 (EPAC2). Note: nearly all actives have a fitted effect of over 40% in size. Conditions: EPAC2 Rap1B BODIPY-GDP exchange, fluorescence; series mostly up to 112 µM. The source says: Principle Investigator: Xiaodong Cheng Ph.D. The University of Texas Medical Branch, […], TX MLPCN Grant: NS066510 In multi-cellular eukaryotic organisms, the effects of cAMP are transduced by two ubiquitously-expressed intracellular cAMP receptors, the classic protein kinase A/cAMP-dependent protein kinase (PKA/cAPK) and the more recently discovered exchange protein directly activated by cAMP/cAMP-regulated guanine nucleotide exchange factor (EPAC/cAMP-GEF). Both PKA and EPAC are ubiquitously expressed in all tissues, and an increase in intracellular cAMP levels will lead to the activation of both PKA and EPAC. Therefore, careful dissections of the individual role and relative contribution of EPAC and PKA within the overall cAMP signaling in various model systems are critical for further elucidating the mechanism of cAMP signaling. To date no EPAC-specific antagonists and agonist, as well as isoform-specific agonists have been reported, and developing EPAC-specific pharmacological probes to determine the physiological functions that EPAC play in the overall cAMP-mediated signaling remains a major challenge within the research field. Furthermore, identified regulators of EPAC may lead to new mechanism-based therapeutic strategies specifically targeting the EPAC / cAMP-signaling components as EPAC has been implicated to play important roles in major human pathological conditions such as diabetes, heart disease, and cancer. This qHTS will be used to screen the Molecular Libraries Small Molecule Repository (MLSMR) as a concentration-titration series using the NCGC unique quantitative screening (qHTS) platform to find activators for EPAC1. In addition, this assay will also be used as a counterscreen for the EPAC2 qHTS. This fluorescent based assay is developed and validated for EPAC1 that measures exchange using EPAC effector Rap1 complex with BODIPY-GDP, a GDP analog with a tethered fluorophores. Activators are identified by monitoring the change in fluorescence signal as the exchanged free BODIPY-GDP has a reduced fluorescence compared to Rap1-bound BODIPY-GDP. Increase in signal (activation) is the desired outcome for the EPAC1 agonist while no activity in this assay is desired for the EPAC2 agonist counterscreen. Reference: [1] de Rooij, J., Zwartkruis, F. J., Verheijen, M. H., Cool, R. H., Nijman, S. M., Wittinghofer, A., and Bos, J.L. (1998) Nature 396, 474-477.
Sequence of Rap guanine nucleotide exchange factor 4 (Homo sapiens) (Q8WZA2 whole entry, looked up): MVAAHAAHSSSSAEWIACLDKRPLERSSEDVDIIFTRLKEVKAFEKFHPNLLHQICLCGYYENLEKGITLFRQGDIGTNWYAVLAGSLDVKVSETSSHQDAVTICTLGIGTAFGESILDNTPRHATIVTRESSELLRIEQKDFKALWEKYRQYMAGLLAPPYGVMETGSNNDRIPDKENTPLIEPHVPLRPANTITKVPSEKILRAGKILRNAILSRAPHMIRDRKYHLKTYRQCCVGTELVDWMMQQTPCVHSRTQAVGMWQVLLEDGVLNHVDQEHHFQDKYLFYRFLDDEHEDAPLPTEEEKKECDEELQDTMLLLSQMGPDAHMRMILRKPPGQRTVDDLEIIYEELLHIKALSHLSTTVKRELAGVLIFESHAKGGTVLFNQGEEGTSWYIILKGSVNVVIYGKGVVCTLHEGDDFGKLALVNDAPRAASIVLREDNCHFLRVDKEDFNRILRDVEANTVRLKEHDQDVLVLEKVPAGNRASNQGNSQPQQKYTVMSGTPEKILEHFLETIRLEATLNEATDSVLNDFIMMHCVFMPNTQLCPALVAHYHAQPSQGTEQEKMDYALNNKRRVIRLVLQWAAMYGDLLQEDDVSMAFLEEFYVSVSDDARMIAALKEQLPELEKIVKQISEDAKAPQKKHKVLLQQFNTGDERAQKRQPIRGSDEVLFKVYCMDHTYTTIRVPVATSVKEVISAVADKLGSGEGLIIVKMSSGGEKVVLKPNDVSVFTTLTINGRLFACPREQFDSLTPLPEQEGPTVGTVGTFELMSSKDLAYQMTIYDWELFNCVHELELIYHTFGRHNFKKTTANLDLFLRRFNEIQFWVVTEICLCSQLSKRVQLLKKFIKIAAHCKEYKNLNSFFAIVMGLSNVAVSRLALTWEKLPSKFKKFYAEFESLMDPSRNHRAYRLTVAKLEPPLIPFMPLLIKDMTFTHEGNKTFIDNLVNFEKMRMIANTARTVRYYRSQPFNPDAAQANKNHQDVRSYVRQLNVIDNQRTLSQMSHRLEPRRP
Briefly, three uL of reagents (100 nM EPAC2, 250 nM RAP1B-BODIPY-GDP, 50 uM GDP) were dispensed into a 1536-well Greiner black solid-bottom medium binding assay plate. Controls and test compounds (23 nL) were transferred to the plate via a Kalypsys pin tool equipped with a 1536-pin array. The plates were centrifuged at 1,000 rpm for 15 seconds followed by 5 minute incubation at room temperature. The assay plates were read at 5 minute intervals for 30 minutes in the ViewLux plate reader using 480nm excitation and 540nm emission filters. The results were normalized to the agonist positive control of 6.5 mM cAMP.
For orientation: qHTS replaces the single test concentration by a dilution series.
`Cn1cc(-c2nc3cnc(N4CCNCC4)nc3n(CCC#N)c2=O)c2ccccc21`: the Potency result is “inactive”.

Regarding `O=C(OCc1ccccc1)c1ccc(O)cc1`, the Potency result was “inactive”.

Consider `CCC1(C2CCN(C(=O)c3cccc(F)c3F)CC2)NC(=O)N(CCc2scnc2C)C1=O` (centres undefined), for which the Potency entry was “inactive”.

In the case of `C[N+](C)(C)CCCCCNCC12CC3CC(CC(C3)C1)C2`, the Potency result is “inactive”.

Regarding `O=C(c1cccc(Cn2cccn2)c1)N1CCOc2c(cc(-c3csc4ccccc34)cc2OC2CCOC2)C1` (centres undefined), the Potency entry is “inactive”.

As to `Cc1cccc(CNC(=O)c2cnn(-c3nccc(-c4ccccc4F)n3)c2C2CC2)n1`, the Potency entry is “inactive”.

As for `c1ccc2cc(C3=NCCN3)ccc2c1`, the Potency result was “inactive”.

Consider `c1ccc(CNc2ncncc2-c2cccnc2)cc1`, for which the Potency entry is “inactive”.

In the case of `CC1(C)S[C@@H]2[C@H](NC(=O)COc3ccccc3)C(=O)N2C1C(=O)OCc1ccccc1` (some centres undefined), the Potency result was “inactive”.

On to `COC(=O)CC1C(C)(C)C(OC(C)=O)C2CC3=C4CC(=O)OC(c5ccoc5)[C@]4(C)CCC3[C@@]1(C)C2=O` (some centres undefined), for which the Potency entry is “inactive”.

As to `Cc1c(O)cc2c(c1C)O[C@](C)(CCC[C@H](C)CCC[C@H](C)CCCC(C)C)CC2`, the Potency entry was “inactive”.

On to `CCCS(=O)(=O)NCc1c(C)ncc2c1CCN(C(=O)c1ccc(F)c(F)c1)C2`, for which the Potency entry is “inactive”.

Turning to `COc1ccc2[nH]cc(CCNc3ncnc4ccc(-c5ccccc5CN(C)C)cc34)c2c1`, the Potency entry is “inactive”.

With `CN(C)c1ccc(-c2nc(NCCN3CCOCC3)c3ccccc3n2)cc1`, the Potency entry is “inactive”.

`O=C1c2ccccc2C(=O)C1c1ccccc1`: the Potency result was “inactive”.

Regarding `Cc1nc2cnc(N3CCNCC3)nc2n(Cc2ccc(F)cc2)c1=O`, the Potency entry was “inactive”.

With `COc1ccc(-c2nc3cnc(N(C)C)nc3n(Cc3cccs3)c2=O)cc1`, the Potency result is “inactive”.

On to `O=C1C(c2ccccn2)=[N+]([O-])c2ccccc21`, for which the Potency entry is “inactive”.

On to `CS(=O)(=O)NC(=O)CCC/C=C\C[C@H]1C(=O)C[C@@H](O)[C@@H]1/C=C/[C@H](O)COc1ccccc1`, for which the Potency result was “inactive”.

Consider `CC(C)=CCC/C(C)=C/CC/C(C)=C/CC/C(C)=C/CO`, for which the Potency entry was “inactive”.

As to `c1cncc(CNc2ccnc(-c3ccc4c(c3)OCO4)n2)c1`, the Potency entry was “inactive”.

Turning to `COCc1c(C(=O)NC2CCCCC2)cnn1-c1nccc(-c2ccccc2OC)n1`, the Potency entry was “inactive”.

On to `C/C(Nc1ccc2oc(=O)ccc2c1)=C1/C(=O)CC2[C@@H]1C2(C)C` (some centres undefined), for which the Potency result was “inactive”.

For the compound `COc1ccc(C(=O)N2CCC[C@@]3(CCN(C(=O)NC(C)C)C3)C2)cc1`, the Potency result is “inactive”.

On to `O=C(Oc1cc(OC(=O)c2ccccc2)c2c(c1)OC(c1ccc(OC(=O)c3ccccc3)c(OC(=O)c3ccccc3)c1)[C@@H](OC(=O)c1ccccc1)C2)c1ccccc1` (some centres undefined), for which the Potency result is “inactive”.

Turning to `CCc1noc(C)c1C(=O)NCCN1Cc2cc(OC)ccc2OC(CC)C1` (centres undefined), the Potency entry is “inactive”.

On to `CS(=O)(=O)N1CCC2(CC1)CN(Cc1cc(C(F)(F)F)cc(C(F)(F)F)c1)C2`, for which the Potency entry was “inactive”.

As for `COc1cc(=O)n2c(c1C(=O)NCc1ccco1)CCN(Cc1ccccc1)CC2`, the Potency entry is “inactive”.

With `COc1ccc(CN(C)CCn2cc(C(=O)N3CCSCC3)nn2)cc1C`, the Potency entry is “inactive”.

`Cc1cnc(CNc2nc(-c3cccnc3)nc3ccccc23)cn1`: the Potency entry was “inactive”.

As for `Cc1ccc2c(C)nc(N3CCCC(C(=O)NC(C)(C)CO)C3)nc2c1` (centres undefined), the Potency entry was “inactive”.

Consider `C=C1O[C@@](CO)(n2cnc3c(N)ncnc32)[C@H](O)[C@@H]1O`, for which the Potency entry is “inactive”.

As for `O=C1CCNCCN1[C@H](CO)Cc1ccccc1`, the Potency result was “inactive”.

With `O=c1c(-c2ccc(F)cc2)nc2cncnc2n1-c1ccccc1`, the Potency entry is “inactive”.

On to `CCCCCCc1ccc(O)cc1O`, for which the Potency was 39.8 µM (active).

Consider `CC(=O)N1CCC2(CCCN(Cc3ccc(C#N)cc3)C2)CC1`, for which the Potency result was “inactive”.

Regarding `CN(C)C(=O)c1ccc(-c2cncnc2NC2CCNCC2)cc1`, the Potency entry is “inactive”.

As to `O=C(O)CCCc1ccccc1`, the Potency result is “inactive”.

For the compound `COc1ccc(Oc2ncc3nc(C)c(=O)n(-c4ccccc4)c3n2)cc1`, the Potency result is “inactive”.

For the compound `CCn1ccnc1C[C@@H]1COc2ccccc2O1`, the Potency is 20 µM (active).

As for `COCC1CCCN(Cc2ccc3c(c2)CN(C(=O)c2ccnn2C)CCO3)C1` (centres undefined), the Potency result is “inactive”.

In the case of `CC(=O)N1CCC2(CCCN(Cc3ccccc3)C2)CC1`, the Potency result is “inactive”.

Consider `COc1ccccc1CNc1ccnc(-c2c(C)noc2C)n1`, for which the Potency result is “inactive”.

Take `c1ccc(CN2CCN(Cc3ccc4c(c3)CN(Cc3c[nH]c5ccccc35)CCO4)CC2)nc1`: the Potency result is “inactive”.

Take `O=C(c1cnccn1)N1CCC[C@@]2(CCN(Cc3ccncc3)C2)C1`: the Potency result was “inactive”.

`COC1C[C@@H](O[C@@H]2C(C)C(=O)OC(C)C(C)C(O)C(C)C(=O)[C@@]3(CO3)CC(C)C(OC3OC(C)CC(N(C)C)C3O)C2C)OC(C)[C@@H]1O` (some centres undefined): the Potency result was “inactive”.

For `CC(C)[C@@H]1NC(=O)[C@H](Cc2ccccc2)NC(=O)[C@@H](CC(=O)O)NC(=O)CNC(=O)[C@H](CCCNC(=N)N)NC1=O`, the Potency result is “inactive”.

In the case of `COc1ccc(CCCOC(Cn2ccnc2)c2ccc(OC)cc2)cc1` (centres undefined), the Potency result was “inactive”.

`COCCn1c(=O)c(CCc2ccccc2)nc2cnc(N3CCNCC3)nc21`: the Potency entry is “inactive”.

The record behind these values is PubChem BioAssay AID1645886 (National Center for Advancing Translational Sciences (NCATS), 2021).
